Experimental data published in PMC7862700, “An all-to-all approach to the identification of sequence-specific readers for epigenetic DNA modifications on cytosine”.

Tests used:
Assay in all cases: DAPPL (digital affinity profiling via proximity ligation, sequencing); 10 mM Tris-HCl pH 7.5, 50 mM NaCl, 1 mM DTT, 4% glycerol, room temperature, 30 min; GST-TFs on glutathione beads, 16-mer random dsDNA library, 0.1% formaldehyde crosslink after washing; high values mean tight binding
Settings in all cases: protein: recombinant; tags: N-terminal GST; dsDNA, one strand shown
FLI1 = target: T1, FLI1 (Homo sapiens, UniProt Q01543 1-452)
T1 sequence: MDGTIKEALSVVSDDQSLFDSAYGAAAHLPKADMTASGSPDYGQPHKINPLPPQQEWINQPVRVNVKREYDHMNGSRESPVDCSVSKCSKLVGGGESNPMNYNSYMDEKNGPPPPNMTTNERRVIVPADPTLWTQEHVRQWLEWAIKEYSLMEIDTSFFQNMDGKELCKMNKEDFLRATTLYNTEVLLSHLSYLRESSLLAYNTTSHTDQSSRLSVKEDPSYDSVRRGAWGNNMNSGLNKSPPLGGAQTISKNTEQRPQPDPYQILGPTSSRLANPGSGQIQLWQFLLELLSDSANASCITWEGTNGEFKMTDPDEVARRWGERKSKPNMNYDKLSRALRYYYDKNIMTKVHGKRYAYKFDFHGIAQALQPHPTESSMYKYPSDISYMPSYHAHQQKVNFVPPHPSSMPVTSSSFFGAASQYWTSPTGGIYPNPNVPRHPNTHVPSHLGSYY
How it was run: (§1)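 Human transcription factors carrying a GST fusion were produced in yeast, bound to glutathione beads, tagged with DNA barcodes and pooled together with a tag-only sample. Each pool was held with 200 nmole of a random double-stranded 16-mer DNA library in Tris/NaCl/DTT/glycerol buffer for 30 min at room temperature, then washed, crosslinked in 0.1% formaldehyde, proximity-ligated with BsaI/T4 ligase (1 h, 37 °C), PCR-amplified and sequenced on an Illumina NextSeq500. Binding signal is the read frequency of each hexamer for a given factor divided by its frequency in the tag-only sample.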

ELK1 = target: T2, ELK1 (Homo sapiens, UniProt P19419 1-428)
T2 sequence: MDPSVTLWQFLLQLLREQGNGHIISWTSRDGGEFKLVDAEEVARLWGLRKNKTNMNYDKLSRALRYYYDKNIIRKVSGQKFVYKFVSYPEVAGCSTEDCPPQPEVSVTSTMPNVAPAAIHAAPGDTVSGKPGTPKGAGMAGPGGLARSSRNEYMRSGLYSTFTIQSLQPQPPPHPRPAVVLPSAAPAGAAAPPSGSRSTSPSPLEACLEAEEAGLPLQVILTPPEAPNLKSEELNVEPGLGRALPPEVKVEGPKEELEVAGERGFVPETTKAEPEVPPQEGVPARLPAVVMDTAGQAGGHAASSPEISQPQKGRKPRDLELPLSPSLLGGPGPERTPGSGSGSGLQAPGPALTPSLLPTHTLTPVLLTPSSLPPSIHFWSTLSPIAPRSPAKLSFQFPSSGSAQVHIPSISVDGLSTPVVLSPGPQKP
How it was run: as §1

GABPA = target: T3, GABPA (Homo sapiens, UniProt Q06546 1-454)
T3 sequence: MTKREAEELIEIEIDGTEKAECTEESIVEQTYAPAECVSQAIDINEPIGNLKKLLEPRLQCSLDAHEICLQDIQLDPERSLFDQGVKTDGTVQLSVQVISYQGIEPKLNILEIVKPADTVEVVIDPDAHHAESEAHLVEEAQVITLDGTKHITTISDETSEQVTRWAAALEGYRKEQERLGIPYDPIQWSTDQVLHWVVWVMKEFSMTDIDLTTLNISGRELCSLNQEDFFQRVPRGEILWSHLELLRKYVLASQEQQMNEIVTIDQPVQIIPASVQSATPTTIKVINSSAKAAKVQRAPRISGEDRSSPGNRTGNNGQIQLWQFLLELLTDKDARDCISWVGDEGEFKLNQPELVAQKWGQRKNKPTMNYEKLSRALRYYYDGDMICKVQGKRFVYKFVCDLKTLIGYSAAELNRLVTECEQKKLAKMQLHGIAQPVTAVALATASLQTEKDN
How it was run: as §1

ERG = target: T4, ERG (Homo sapiens, UniProt P11308 1-479)
T4 sequence: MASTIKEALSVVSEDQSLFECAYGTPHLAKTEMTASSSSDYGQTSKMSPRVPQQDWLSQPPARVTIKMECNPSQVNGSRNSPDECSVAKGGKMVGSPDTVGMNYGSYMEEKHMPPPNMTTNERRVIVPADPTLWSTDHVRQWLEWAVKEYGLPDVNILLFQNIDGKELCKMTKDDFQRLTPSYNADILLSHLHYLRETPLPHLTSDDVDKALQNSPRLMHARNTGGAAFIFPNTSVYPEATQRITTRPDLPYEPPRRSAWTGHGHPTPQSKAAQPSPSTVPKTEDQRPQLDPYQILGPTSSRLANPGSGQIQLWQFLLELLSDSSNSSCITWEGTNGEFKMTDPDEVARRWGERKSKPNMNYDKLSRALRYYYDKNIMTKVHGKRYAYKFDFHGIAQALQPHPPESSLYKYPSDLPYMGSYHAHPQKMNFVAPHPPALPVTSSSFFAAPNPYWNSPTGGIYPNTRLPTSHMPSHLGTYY
How it was run: as §1

ELF1 = ELF1 (Homo sapiens, UniProt P32519 1-619)
Sequence of ELF1 (P32519 whole entry): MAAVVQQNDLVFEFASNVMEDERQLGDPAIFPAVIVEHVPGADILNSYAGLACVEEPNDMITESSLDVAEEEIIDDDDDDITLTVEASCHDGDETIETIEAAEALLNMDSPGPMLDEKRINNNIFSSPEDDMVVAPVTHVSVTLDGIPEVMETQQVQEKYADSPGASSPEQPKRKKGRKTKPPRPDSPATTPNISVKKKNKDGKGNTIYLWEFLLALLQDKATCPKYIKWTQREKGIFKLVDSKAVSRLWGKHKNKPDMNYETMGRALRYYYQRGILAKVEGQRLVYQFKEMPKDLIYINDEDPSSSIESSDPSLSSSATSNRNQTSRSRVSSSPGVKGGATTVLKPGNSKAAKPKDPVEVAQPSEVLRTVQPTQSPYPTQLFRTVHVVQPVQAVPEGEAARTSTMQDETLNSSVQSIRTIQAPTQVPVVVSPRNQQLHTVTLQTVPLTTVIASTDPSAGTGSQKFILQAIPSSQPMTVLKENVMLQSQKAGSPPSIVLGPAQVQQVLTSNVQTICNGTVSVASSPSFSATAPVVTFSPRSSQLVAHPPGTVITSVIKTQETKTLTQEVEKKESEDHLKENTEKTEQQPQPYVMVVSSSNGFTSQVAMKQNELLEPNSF
How it was run: as §1

EHF = target: T5, EHF (Homo sapiens, UniProt Q9NZC4 1-300)
T5 sequence: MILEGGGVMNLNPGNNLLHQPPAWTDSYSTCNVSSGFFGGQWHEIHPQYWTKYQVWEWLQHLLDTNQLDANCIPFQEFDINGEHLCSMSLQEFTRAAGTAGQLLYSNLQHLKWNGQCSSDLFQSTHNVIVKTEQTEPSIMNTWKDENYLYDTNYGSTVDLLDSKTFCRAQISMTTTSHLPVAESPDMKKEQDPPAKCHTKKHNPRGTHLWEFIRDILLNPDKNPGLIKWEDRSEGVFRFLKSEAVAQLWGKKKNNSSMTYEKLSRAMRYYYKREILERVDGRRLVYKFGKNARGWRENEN
How it was run: as §1

SPI1 = SPI1 (Homo sapiens, UniProt P17947 1-270)
How it was run: as §1

SPIB = SPIB (Homo sapiens, UniProt Q01892 1-262)
Sequence of SPIB (Q01892 whole entry): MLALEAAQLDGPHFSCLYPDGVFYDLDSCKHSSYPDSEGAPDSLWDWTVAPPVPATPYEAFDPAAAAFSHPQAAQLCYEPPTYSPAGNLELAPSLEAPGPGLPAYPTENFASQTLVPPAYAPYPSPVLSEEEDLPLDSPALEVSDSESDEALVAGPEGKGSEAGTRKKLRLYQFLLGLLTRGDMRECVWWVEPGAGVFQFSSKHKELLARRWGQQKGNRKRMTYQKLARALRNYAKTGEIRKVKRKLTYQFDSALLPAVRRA
How it was run: as §1

ELK3 = target: T6, ELK3 (Homo sapiens, UniProt P41970 1-407)
T6 sequence: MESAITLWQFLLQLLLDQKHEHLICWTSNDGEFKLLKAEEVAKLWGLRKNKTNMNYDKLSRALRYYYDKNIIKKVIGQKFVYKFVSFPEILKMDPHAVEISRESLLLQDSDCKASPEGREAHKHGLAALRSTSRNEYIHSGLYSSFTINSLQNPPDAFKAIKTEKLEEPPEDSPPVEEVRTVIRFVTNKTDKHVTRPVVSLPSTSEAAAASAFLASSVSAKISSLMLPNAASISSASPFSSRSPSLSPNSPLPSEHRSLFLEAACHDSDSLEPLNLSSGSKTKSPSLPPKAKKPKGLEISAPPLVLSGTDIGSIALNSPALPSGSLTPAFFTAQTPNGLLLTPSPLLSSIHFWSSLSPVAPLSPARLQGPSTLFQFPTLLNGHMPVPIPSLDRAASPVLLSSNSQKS
How it was run: as §1

FEV = target: T7, FEV (Homo sapiens, UniProt Q99581 1-238)
T7 sequence: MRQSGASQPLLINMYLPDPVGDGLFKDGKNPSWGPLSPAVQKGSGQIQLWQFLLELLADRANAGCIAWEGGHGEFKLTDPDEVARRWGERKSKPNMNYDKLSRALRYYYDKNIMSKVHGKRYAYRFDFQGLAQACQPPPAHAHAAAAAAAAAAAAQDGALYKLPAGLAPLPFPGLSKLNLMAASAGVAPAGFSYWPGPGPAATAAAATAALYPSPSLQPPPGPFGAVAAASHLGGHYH
How it was run: as §1

For ACGTTG, the binding signal (FLI1) was 1.14 fold enrichment (6-mer frequency, TF over GST control), the binding signal (ELK1) was 1.11 fold enrichment (6-mer frequency, TF over GST control) and the binding signal (GABPA) was 1.05 fold enrichment (6-mer frequency, TF over GST control). For the same sequence, the binding signal (ERG) was 1.05 fold enrichment (6-mer frequency, TF over GST control), the binding signal (ELF1) was 1.03 fold enrichment (6-mer frequency, TF over GST control) and the binding signal (EHF) was 1.07 fold enrichment (6-mer frequency, TF over GST control). The binding signal (SPI1) was 1.08 fold enrichment (6-mer frequency, TF over GST control), the binding signal (SPIB) was 1.02 fold enrichment (6-mer frequency, TF over GST control) and the binding signal (ELK3) was 1.01 fold enrichment (6-mer frequency, TF over GST control). For the same sequence, the binding signal (FEV) was 1.07 fold enrichment (6-mer frequency, TF over GST control).
